Pol eta inh-1: DNA polymerase eta (human) inhibition. 390,000 compounds, 1.2% hits. Q9Y253. AID 588591. Potency, µM (top dose mostly 114 µM), usual class: inhibitors. recombinant Pol eta, fluorescent DNA replication assay
Target sequence (Q9Y253 whole entry, looked up): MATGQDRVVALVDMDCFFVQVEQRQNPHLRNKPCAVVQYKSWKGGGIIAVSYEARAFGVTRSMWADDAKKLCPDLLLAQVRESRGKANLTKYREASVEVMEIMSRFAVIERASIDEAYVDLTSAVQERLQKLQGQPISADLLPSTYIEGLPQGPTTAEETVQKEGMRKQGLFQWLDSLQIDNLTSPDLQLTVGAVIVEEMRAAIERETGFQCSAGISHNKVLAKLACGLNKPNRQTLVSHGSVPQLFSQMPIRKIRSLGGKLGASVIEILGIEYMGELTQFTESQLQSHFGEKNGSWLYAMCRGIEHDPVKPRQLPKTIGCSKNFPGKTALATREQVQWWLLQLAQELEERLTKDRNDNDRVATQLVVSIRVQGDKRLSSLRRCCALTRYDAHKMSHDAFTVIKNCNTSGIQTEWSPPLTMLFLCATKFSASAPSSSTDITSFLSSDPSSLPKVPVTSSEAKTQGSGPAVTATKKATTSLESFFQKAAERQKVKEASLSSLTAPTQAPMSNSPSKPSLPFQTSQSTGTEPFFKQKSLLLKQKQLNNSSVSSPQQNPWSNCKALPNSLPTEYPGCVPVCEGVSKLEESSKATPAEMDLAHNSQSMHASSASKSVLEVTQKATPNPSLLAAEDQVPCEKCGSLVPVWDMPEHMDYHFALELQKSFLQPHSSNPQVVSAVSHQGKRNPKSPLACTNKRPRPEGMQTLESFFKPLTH
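Pol eta (10 nM) was preincubated with compounds for 15 min at room temperature, after which fluorescent replication substrate (50 nM final) was added to start the reaction. Fluorescence was read kinetically at 0 and 10 min.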
FEN1 inh-1: human FEN1 inhibition; Potency, µM (highest dose often 114 µM), actives largely listed as inhibitors; AID 588795; P39748; Recombinant FEN1 flap cleavage, fluorescence, 15 min; 390,000 compounds, 0.35% hits; also: nearly all actives have a fitted effect of over 65% in size
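Nuclease activity of 10 nM FEN1 was measured after 15 min of room-temperature exposure to titrated compounds, by adding 50 nM flap substrate and reading plates at 0 and 15 min.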
Pol iota inh: inhibitors of human DNA polymerase iota; AID 588590; Pol iota fluorescent replication assay, 10 min; 390,000 compounds, 1% hits; Q9UNA4; Potency, µM (highest dose often 115 µM), hits mostly inhibitors
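Fluorescent replication assay read twice, at 0 min and 10 min after adding 50 nM (final) substrate. Enzyme (10 nM) and compounds were first incubated 15 min at room temperature; enzyme-free buffer wells were negative controls.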
Pol kappa inh-1: DNA polymerase kappa (human) inhibition | AID 588579 | 400,000 compounds, 0.53% hits | Q9UBT6 | Potency, µM (doses to about 107 µM), hits mostly inhibitors | purified Pol kappa, fluorescent DNA synthesis assay, 10 min
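Pol kappa 10 nM + cpd, 15 min RT; start w/ substrate 50 nM final; fluorescence kinetic read, 0 and 10 min. Neg ctrl: buffer, no enzyme.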
PI5P4Ka inh: PI5P4K alpha (human) kinase inhibition; max response, %; 330,000 compounds, 1.2% hits; PI5P4Kalpha enzyme, ADP-Glo luminescence, 60 min; stronger effect = lower value; active = max response of -50% or lower; inconclusive = between -30% and -50%; inactive = -30% or higher; also: value at the top dose of about 77 µM
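Luminescence from ADP-Glo served as readout of PI5P4Kalpha activity in a qHTS format. Reaction: enzyme, substrate, compound, ATP at 5 microM final, 60 min at RT.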
Pol beta inh: inhibitors of human DNA polymerase beta; P06746; Pol beta primer extension/strand displacement, fluorescence kinetic; Potency, µM (highest dose often 114 µM), most hits filed as inhibitors; 340,000 compounds, 1.3% hits
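Pol beta (10 nM) was preincubated with compound for 15 min at room temperature. The reaction was then started with 50 nM substrate and read immediately and after a further 10 min at room temperature.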
BAZ2B confirm: confirmation of human BAZ2B bromodomain inhibitors | AlphaScreen BAZ2B / biotin-H3K14Ac peptide displacement | Potency, µM, hits mostly inhibitors | AID 588809 | shares compounds with Pol kappa inh-1 | 25 compounds, 100% hits; calls by dose curve
AlphaScreen ctr: interferes with AlphaScreen signal in BAZ2B counterscreen; 25 tested, under 10 active; shares compounds with Pol kappa inh-1; Potency, µM (titrated, usually from 57.1 µM), actives largely listed as inhibitors; AlphaScreen biotin-His6 peptide bead counterscreen, signal decrease;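 active = clear concentration-dependent signal drop in the bead assay lacking the target, so a primary-screen artifact; inconclusive = weak, partial or single-dose response; inactive = no response, so a real primary hit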
PGK validate: validation of Trypanosoma brucei phosphoglycerate kinase inhibitors; shares compounds with Pol kappa inh-1; 500 compounds, 79% hits; TbPGK coupled GAPDH assay, Kinase-Glo luminescence; Potency, µM (top dose mostly 57.5 µM), hits mostly inhibitors; also: nearly all actives have a fitted effect of over 65% in size
POLI cherry-pick: Inhibitors of human DNA polymerase iota, confirmation | shares compounds with Pol kappa inh-1 | Pol iota primer extension, TAMRA/BHQ fluorescence | AID 720496 | Potency, µM, hits mostly inhibitors | 1,500 compounds, 77% hits
GALK confirm: galactokinase (human) inhibition, confirmation; shares compounds with Pol eta inh-1; Potency, µM (top dose mostly 115 µM), hits mostly inhibitors; 150 compounds, 70% hits; purified GALK, Kinase-Glo ATP depletion luminescence
GALK redox cs: counter-screen for GALK inhibitors: redox cycling H2O2 generation; Phenol red-HRP H2O2 redox cycling, absorbance 600 nm; AID 2035; Potency, µM (top dose mostly 115 µM), usual class: inhibitors; shares compounds with Pol eta inh-1; 150 compounds, 40% hits
HEK293 tox: counter-screen for GALK inhibitors: HEK293 cell cytotoxicity. AID 2547. shares compounds with Pol eta inh-1. HEK-293 viability, ATP luminescence (CellTiter-Glo), 24/48 h. Potency, µM (series often up to 46.1 µM), most hits filed as inhibitors. 170 compounds, 10% hits
Pol kappa inh-2: Pol kappa (human) inhibition, cherry-pick confirmation. shares compounds with Pol eta inh-1. purified Pol-kappa, fluorescent strand-displacement substrate. Potency, µM, hits mostly inhibitors. 920 compounds, 76% hits
Pol eta inh-2: Pol eta (human) inhibition, cherry-pick confirmation. shares compounds with Pol eta inh-1. Pol eta primer extension, TAMRA/BHQ fluorescence, 10 min. Potency, µM, actives largely listed as inhibitors. 2,600 compounds, 64% hits
FEN1 inh-2: confirmation of human FEN1 inhibitors | shares compounds with FEN1 inh-1 | FEN1 flap cleavage, TAMRA/BHQ2 fluorogenic DNA substrate | Potency, µM, actives largely listed as inhibitors | 880 compounds, 79% hits | AID 720498; also: nearly all actives have a fitted effect of over 60% in size
Each line names hits and unclear results; the compound was inactive in the other large screens (follow-up assays come after a bar, where shown). A selection: hits, their analogues and other compounds. The true share with any hit is near 2.8%. Unless noted, calls follow the shape of the dose curve; as a rule, active = well fitted curve in the direction sought with a large enough effect; inconclusive = small, poorly fitted or top-dose-only effect, or another doubt; inactive = no such curve, though single readings can be large; an effect the other way counts as inactive or inconclusive.

CN(C(=O)Cc1ccc(Cl)c(Cl)c1)C(CN1CCCC1)c1cccc(N=C=S)c1 (centres undefined)	none (no result: Pol eta inh-1, FEN1 inh-1, Pol iota inh, PI5P4Ka inh, Pol beta inh)
Cc1ccc2c(C)c3ccc4ccccc4c3c[n+]2c1	Pol eta inh-1 inconclusive, FEN1 inh-1 8.91µM, Pol iota inh 79.4µM, Pol kappa inh-1 39.8µM (no result: Pol beta inh) | POLI cherry-pick 26.7 | Pol kappa inh-2 4.74 | FEN1 inh-2 6.75
Cc1cc(/C=C2\C(=O)NC(=O)N(c3ccc(Cl)cc3)C2=O)c(C)n1-c1sc2c(c1C#N)CCCC2	Pol eta inh-1 20µM, FEN1 inh-1 inconclusive, Pol iota inh 10µM, Pol kappa inh-1 79µM, PI5P4Ka inh -57, Pol beta inh inconclusive | POLI cherry-pick 75 | Pol kappa inh-2 75 | Pol eta inh-2 30
Cc1nc2c(=O)n(C)c(=O)nc-2n(C)n1	Pol eta inh-1 0.79µM, Pol beta inh inconclusive | PGK validate 1.5µM | POLI cherry-pick 1.5 | GALK confirm 1.9µM | GALK redox cs 0.94µM | HEK293 tox 10µM | Pol eta inh-2 4.3
COc1cc2cc(C(=O)N3CC(COS(C)(=O)=O)c4ccc(O)cc43)[nH]c2c(OC)c1OC (centres undefined)	Pol eta inh-1 3.2µM, Pol iota inh 1.8µM, Pol kappa inh-1 10µM (no result: Pol beta inh) | POLI cherry-pick 4.7 | Pol kappa inh-2 3 | Pol eta inh-2 6.7
NC(=O)c1ccc(N=Cc2c(O)n(Cc3ccco3)c(=O)[nH]c2=O)cc1	Pol eta inh-1 22.4µM, FEN1 inh-1 39.8µM, Pol iota inh 11.2µM, Pol kappa inh-1 50.1µM, PI5P4Ka inh -78.8, Pol beta inh inconclusive | PGK validate 9.19µM | POLI cherry-pick 29.9 | Pol kappa inh-2 29.9 | Pol eta inh-2 47.8
COC1C(O)C(C)OC(OC2C(Oc3cccc4c(O)c5c(=O)oc6ccc(C)c7c(=O)oc(c34)c5c67)OC(C)C(O)C2O)C1O (centres undefined)	Pol eta inh-1 10µM, FEN1 inh-1 1.78µM, Pol iota inh inconclusive, Pol kappa inh-1 inconclusive (no result: Pol beta inh) | POLI cherry-pick 21.2 | Pol kappa inh-2 4.23 | Pol eta inh-2 42.6 | FEN1 inh-2 6.01
C[C@@H]1CC[C@H]2[C@H](C)[C@H]3CC[C@@]4(O)[C@@H]5CC(=O)[C@H]6CC(=O)CC[C@]6(C)[C@H]5C[C@H]4[C@@H]3CN2C1	none (no result: Pol eta inh-1, FEN1 inh-1, Pol iota inh, PI5P4Ka inh, Pol beta inh)
C=C(C)C(=O)Nc1cccc(C2=NOC3(C2)C[C@@H](C(N)=O)N(C(=O)/C=C/CC)C3)c1 (some centres undefined)	Pol eta inh-1 7.94µM, Pol iota inh 15.8µM, Pol kappa inh-1 28.2µM, Pol beta inh 3.55µM | BAZ2B confirm 10 | AlphaScreen ctr inactive | PGK validate inconclusive | POLI cherry-pick inconclusive | Pol kappa inh-2 18.9 | Pol eta inh-2 19
C#CCN1CC(=O)N(COC(=O)[C@@H]2[C@@H](C=C(C)C)C2(C)C)C1=O	none (no result: Pol eta inh-1, FEN1 inh-1, Pol iota inh, PI5P4Ka inh, Pol beta inh)
Cc1nc(NC(=O)c2ccccc2)sc1-c1csc(Nc2ccc(C(=O)O)cc2)n1	Pol eta inh-1 17.8µM, FEN1 inh-1 35.5µM, Pol iota inh inconclusive, PI5P4Ka inh inconclusive | BAZ2B confirm 28.2 | AlphaScreen ctr inactive | POLI cherry-pick 42.3 | Pol kappa inh-2 37.7 | Pol eta inh-2 42.6
COc1cccc(OC)c1-c1nn2c(-c3n[nH]c4c3CCC4)nnc2s1	FEN1 inh-1 inconclusive, Pol iota inh 5.01µM, Pol kappa inh-1 79.4µM (no result: Pol eta inh-1, PI5P4Ka inh, Pol beta inh) | POLI cherry-pick inconclusive | Pol eta inh-2 inconclusive | FEN1 inh-2 inconclusive
C=Cc1cc(OC)c2c(c1)c(=O)oc1c2cc(OC)c2c(O)ccc(C3OC(C)C(O)C(C)(O)C3O)c21 (centres undefined)	Pol eta inh-1 1.41µM, FEN1 inh-1 1.26µM, Pol iota inh 2.51µM, Pol kappa inh-1 3.98µM (no result: Pol beta inh) | POLI cherry-pick 4.74 | Pol eta inh-2 10.7 | FEN1 inh-2 1.69
C=C(C)C(=O)Nc1cccc(C2=NOC3(C2)C[C@H](C(N)=O)N(C(=O)COc2ccc(Cl)cc2)C3)c1 (some centres undefined)	Pol eta inh-1 7.94µM, Pol iota inh 44.7µM, Pol kappa inh-1 17.8µM, PI5P4Ka inh inconclusive, Pol beta inh 4.47µM | BAZ2B confirm 5.62 | AlphaScreen ctr inactive | POLI cherry-pick 16.8 | Pol eta inh-2 8.49
CCN1C[C@@]2(OC(=O)c3ccccc3NC(C)=O)CCC(OC)[C@@]34C5CC6C(OC)C[C@@](O)(C(CC23)[C@@H]14)C5(O)C6OC (some centres undefined)	none (no result: Pol eta inh-1, FEN1 inh-1, Pol iota inh, PI5P4Ka inh, Pol beta inh)
CC(Cc1ccc(C(C)(C)C)cc1)CN1CCCCC1 (centres undefined)	none (no result: Pol eta inh-1, FEN1 inh-1, Pol iota inh, PI5P4Ka inh, Pol beta inh)
CCN1C(=O)/C(=C/c2ccc3c(c2)CCN3CCCCl)C(=O)NC1=S	Pol eta inh-1 12.6µM, FEN1 inh-1 inconclusive, Pol iota inh 14.1µM, Pol kappa inh-1 44.7µM, PI5P4Ka inh -72.9, Pol beta inh 28.2µM | POLI cherry-pick 67 | Pol eta inh-2 42.6
C=C(C)C(=O)Nc1cccc(C2=NOC3(C2)C[C@@H](C(N)=O)N(C(=O)C2(C)CC2)C3)c1 (some centres undefined)	Pol eta inh-1 3.16µM, FEN1 inh-1 inconclusive, Pol iota inh 50.1µM, Pol kappa inh-1 44.7µM, Pol beta inh 1.12µM | BAZ2B confirm 1.26 | AlphaScreen ctr inconclusive | PGK validate inconclusive | POLI cherry-pick inconclusive | Pol eta inh-2 9.53
